The values that follow come from PubChem BioAssay.

Molecules are shown by their SMILES. The source made the active and inactive calls. Unless noted, how the calls were made is not given here.

Experiment [1] can be described thus: HepG2 liver cancer cell viability effects, profiling panel, resazurin fluorescence, 24 h, PK04 Diversity Set (AID 1172). Further: test concentration not given here. The conditions noted are these: higher = more signal.
Experiment [2] is described as follows: basal S. cerevisiae growth modulation, no modifier, primary screen, OD600, strain BY4716, 24 h, basal condition (AID 1173). The conditions noted are these: OD600, 24 h, higher = more signal, called active from +8 up or from −8 down.
Experiment [3] can be described thus: MM1S myeloma cell viability, profiling panel, resazurin fluorescence, basal, 24 h, PK04 Diversity Set (AID 1174).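 Further: MM1S multiple myeloma cell line; test concentration not given here.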 The conditions noted are these: higher = more signal, called active from +8 up or from −8 down.
Experiment [4] has as its target Dihydroorotate dehydrogenase (quinone), mitochondrial (Plasmodium falciparum (isolate 3D7)) (UniProt Q08210). In words: PfDHODH enzyme inhibitors, primary screen, biochemical, C-terminal His tag, absorbance 600 nm (AID 1175).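 Further: recombinant parasite enzyme with a five histidine tag at its C terminus; test concentration not given here.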 The conditions noted are these: DCIP absorbance 600 nm, higher = more signal, called active from +8 up or from −8 down.
Experiment [5] is described as follows: P. aeruginosa biofilm formation inhibitors, primary screen, strain PAO1, LB-PBS medium, absorbance 600 nm (AID 1176). Further: test concentration not given here. As to conditions: P. aeruginosa PAO1 growth/biofilm, A600, 12 h; higher = more signal.
Experiment [6] in a line: S. cerevisiae RM11-1a growth modifiers, primary screen, strain RM11-1a, OD600, basal, 24 h (AID 1177).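 Further: cultures grown under basal conditions with no added stressor; test concentration not given here.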 As to conditions: OD600, 24 h, higher = more signal, called active from +8 up or from −8 down.
The nature of experiment [7]: E. coli acrAB mutant growth effects, primary screen, E. coli filamentation inducers, strain DRC39, OD650, 24 h (AID 1178).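 Further: growth measured as culture turbidity by optical density at 650 nm; test concentration not given here.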 As to conditions: higher = more signal, called active from +8 up or from −8 down.
Experiment [8] is described as follows: E. coli acrAB mutant growth effects, primary screen, E. coli filamentation inducers, strain DRC39, OD650, 48 h (AID 1179).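 Further: screen aims at cell division blockers that make cells filament.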 The conditions noted are these: E. coli DRC39 delta-acrAB growth, higher = more signal, called active from +8 up or from −8 down.
Experiment [9] in a line: RPMI8226 myeloma cell viability, profiling panel, resazurin fluorescence, basal, 24 h, PK04 Diversity Set (AID 1180).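 Further: RPMI8826 multiple myeloma cell line at 5000 cells per well; test concentration not given here.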 As to conditions: higher = more signal. Background: The colour change of resazurin is a common sign of viable cells or microbes.
Experiment [10] addresses E3 ubiquitin-protein ligase XIAP (Homo sapiens) (UniProt P98170). The experiment is described as follows: XIAP binders, primary screen, biophysical, small-molecule microarray, fluorescence 635 nm (AID 1181).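 Further: score merges 667 nm emission and signal to noise over triplicate slides.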 As to conditions: small-molecule microarray binding, higher = more signal.

Sequence of E3 ubiquitin-protein ligase XIAP (Homo sapiens) (P98170 whole entry, looked up): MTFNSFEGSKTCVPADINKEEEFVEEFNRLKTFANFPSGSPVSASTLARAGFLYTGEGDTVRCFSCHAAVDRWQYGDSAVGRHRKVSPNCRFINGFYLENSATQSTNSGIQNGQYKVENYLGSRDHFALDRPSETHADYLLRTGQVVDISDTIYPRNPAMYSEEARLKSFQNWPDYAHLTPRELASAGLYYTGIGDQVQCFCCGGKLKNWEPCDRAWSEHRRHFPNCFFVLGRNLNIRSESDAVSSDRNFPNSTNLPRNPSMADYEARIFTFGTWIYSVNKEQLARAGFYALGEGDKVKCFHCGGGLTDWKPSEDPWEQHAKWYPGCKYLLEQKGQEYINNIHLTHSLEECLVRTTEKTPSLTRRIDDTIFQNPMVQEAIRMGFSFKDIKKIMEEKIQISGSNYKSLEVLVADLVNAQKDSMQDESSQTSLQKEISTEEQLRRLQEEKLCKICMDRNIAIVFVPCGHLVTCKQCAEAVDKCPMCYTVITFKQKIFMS
Sequence of Dihydroorotate dehydrogenase (quinone), mitochondrial (Plasmodium falciparum (isolate 3D7)) (Q08210 whole entry, looked up): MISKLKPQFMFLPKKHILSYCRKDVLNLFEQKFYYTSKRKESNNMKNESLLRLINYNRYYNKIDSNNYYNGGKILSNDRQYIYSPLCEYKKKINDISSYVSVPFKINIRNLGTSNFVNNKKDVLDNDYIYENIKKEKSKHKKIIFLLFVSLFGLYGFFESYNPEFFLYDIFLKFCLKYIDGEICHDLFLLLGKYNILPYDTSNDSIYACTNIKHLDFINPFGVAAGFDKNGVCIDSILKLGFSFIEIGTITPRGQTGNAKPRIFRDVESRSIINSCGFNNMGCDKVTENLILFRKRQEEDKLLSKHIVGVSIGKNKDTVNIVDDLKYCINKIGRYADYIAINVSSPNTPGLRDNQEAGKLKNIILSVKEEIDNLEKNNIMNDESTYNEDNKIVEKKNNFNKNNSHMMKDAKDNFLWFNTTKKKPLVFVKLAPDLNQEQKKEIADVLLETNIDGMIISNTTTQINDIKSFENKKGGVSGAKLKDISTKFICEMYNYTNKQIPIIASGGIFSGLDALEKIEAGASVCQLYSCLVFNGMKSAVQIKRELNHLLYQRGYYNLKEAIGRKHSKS

As for `COc1ccc([Si](C)(C)[C@@H]2[C@@H](CCn3cc(CCO)nn3)O[C@]3(C(=O)N(Cc4cccc(N5C(=O)c6cccc7cccc5c67)c4)c4ccccc43)[C@H]2C)cc1`, the z-score is -3.66 in experiment [1]; 0.348 (inactive) in experiment [2]; -6.83 (inactive) in experiment [3]; -0.459 (inactive) in experiment [5]; 1.69 (inactive) in experiment [6]; -0.162 (inactive) in experiment [7]. The values for the z-score in experiment [8] and in experiment [9] were -0.831 (inactive) and -6.09, respectively. For the same compound, the composite z-score in experiment [4] was 0.0598 (inactive); in [10], -0.0999.
Turning to `NC(=O)[C@@H]1[C@H]2C(=O)O[C@H](c3ccccc3)[C@H](c3ccccc3)N2[C@H](c2ccc(O)cc2)[C@@]12C(=O)Nc1ccc(C#CC3=CCCCC3)cc12`, the z-score in experiment [1] was -0.712; in experiment [2] it was 0.761 (inactive); in experiment [3] it was -7.46 (inactive); in [5], 0.802 (inactive); in experiment [6], 2.07 (inactive); in experiment [7], -0.488 (inactive). Besides, the z-score in [8] is -0.705 (inactive); in experiment [9] it was -6.39. Also, the composite z-score in [4] was 1.68 (inactive); in [10], -0.0696.
Regarding `COCC(=C=CC[C@H](O)c1cccc(OCCO)c1)CCO`, the z-score in [1] was 0.72; in experiment [2] it was 0.161 (inactive); in experiment [3], 0.491 (inactive); in experiment [5], 0.154 (inactive); in experiment [6], 0.896 (inactive); in experiment [7] it was 0.128 (inactive). In addition, the figures for the z-score in experiment [8] and in [9] were 0.398 (inactive) and 0.557, respectively. The figures for the composite z-score in experiment [4] and in [10] were -0.326 (inactive) and 0.0153, respectively.
With `CC(C)NC(=O)[C@@]1(Cc2ccccc2I)c2ccccc2C(=O)N(Cc2ccccc2Cl)[C@H]1c1ccc(CO)cc1`, the z-score in experiment [1] is -0.344; in [2], -0.673 (inactive); in experiment [3], 0.179 (inactive); in [5], -0.103 (inactive); in experiment [6], 0.818 (inactive); in [7], 0.107 (inactive). For the same compound, the values for the z-score in experiment [8] and in experiment [9] were -0.706 (inactive) and -0.0558, respectively. Besides, the composite z-score in experiment [4] is 0.0754 (inactive); in [10], 0.0049.
`CN1C(=O)C2C=CC(C(O)c3ccc(F)cc3)N(N(c3ccccc3)c3ccccc3)C2C1=O` (stereo not given): the z-score in experiment [1] was -0.898; in experiment [2], 0.41 (inactive); in experiment [3], -0.957 (inactive); in [5], 1.14 (inactive); in experiment [6] it was 0.242 (inactive); in experiment [7] it was -0.513 (inactive). The z-score in experiment [8] was -0.26 (inactive); in experiment [9], -1.36. In addition, the figures for the composite z-score in experiment [4] and in experiment [10] were -0.0882 (inactive) and 0.499, respectively.
As to `COc1ccc(CCNC(=O)[C@@]2(C)c3ccccc3C(=O)N(c3ccc(C)cn3)[C@H]2c2ccc(CO)cc2)cc1`, the z-score in experiment [1] is 0.437; in experiment [2] it was -0.673 (inactive); in [3], 0.978 (inactive); in [5], -0.301 (inactive); in [6], 0.0798 (inactive); in [7], 0.0083 (inactive). The z-score in experiment [8] was 0.737 (inactive); in experiment [9] it was 0.933. Also, the results for the composite z-score in experiment [4] and in [10] were -0.907 (inactive) and -0.0838, respectively.
Consider `CC(C)(C)OC(=O)CC[C@@]1(C(=O)N2CCCCC2)N=C(c2ccc(OCCCO)cc2)O[C@@H]1c1ccccc1`, for which the z-score was 0.426 in experiment [1]; -0.563 (inactive) in experiment [2]; -0.76 (inactive) in experiment [3]; 0.935 (inactive) in [5]; 0.262 (inactive) in experiment [6]; -0.174 (inactive) in [7]. In addition, the z-score in experiment [8] was -1.53 (inactive); in experiment [9], 0.0487. Besides, the composite z-score in experiment [4] was -0.159 (inactive); in [10], 0.138.
In the case of `[N-]=[N+]=NCc1ccccc1C[C@@]1(C(=O)NCC(O)CO)N=C(c2ccc(OCCCO)cc2)O[C@@H]1c1ccccc1` (stereo not given in full), the z-score is -1.07 in experiment [1]; -2.07 (inactive) in experiment [2]; -0.243 (inactive) in experiment [3]; 0.466 (inactive) in experiment [5]; 0.355 (inactive) in experiment [6]; 1.39 (inactive) in experiment [7]. The z-score was 0.322 (inactive) in experiment [8] and -0.645 in experiment [9]. For the same compound, the composite z-score was -0.0675 (inactive) in experiment [4] and 0.19 in experiment [10].
As for `O=C1N(CCS(=O)(=O)c2ccccc2)c2ccccc2[C@@H]2OC(c3ccc(OCCCO)cc3)=N[C@]12Cc1ccccc1`, the z-score was 0.292 in experiment [1]; -0.237 (inactive) in experiment [2]; -3.11 (inactive) in experiment [3]; 0.755 (inactive) in experiment [5]; 0.289 (inactive) in experiment [6]; 1.11 (inactive) in [7]. The z-score in experiment [8] was 1.03 (inactive); in experiment [9] it was -1.95. Further, the composite z-score is -1.52 (inactive) in [4] and 0.0999 in [10].
On to `CO[C@H]1O[C@H](CO)[C@@H](OC(=O)Nc2ccccc2-c2ccccc2)[C@H](OC(=O)Nc2ccccc2-c2ccccc2)[C@@H]1OC(=O)Nc1ccccc1-c1ccccc1`, for which the z-score in experiment [1] was -0.141; in experiment [2] it was -0.652 (inactive); in experiment [3], -0.146 (inactive); in experiment [5], 1.31 (inactive); in experiment [6], 2.59 (inactive); in experiment [7], 0.454 (inactive). The figures for the z-score in experiment [8] and in [9] were 0.434 (inactive) and 0.203, respectively. In addition, the composite z-score is 0.288 (inactive) in experiment [4] and -0.0233 in experiment [10].
As to `[N-]=[N+]=Nc1ccccc1C[C@]1(C(=O)NCc2ccccc2)N=C(c2ccc(OCCCO)cc2)O[C@H]1c1ccccc1N=[N+]=[N-]`, the z-score in experiment [1] is -1.17; in [2], 0.371 (inactive); in experiment [3], -3.49 (inactive); in experiment [5], 1.13 (inactive); in experiment [6] it was 0.879 (inactive); in [7] it was -0.377 (inactive). In addition, the z-score was -0.0802 (inactive) in experiment [8] and -2.83 in [9]. In addition, the composite z-score in [4] is 0.535 (inactive); in experiment [10], 0.0097.
For the compound `COC(=O)[C@@]1(Cc2ccc(OC)cc2)[C@H]2c3cc(C(=O)N4CCCC4)n(Cc4nc5ccccc5[nH]4)c3C[C@H]2CN1C(=O)c1ccccc1`, the z-score was 0.0719 in experiment [1]; 1.36 (inactive) in experiment [2]; -1.79 (inactive) in experiment [3]; -0.222 (inactive) in experiment [5]; 0.736 (inactive) in experiment [6]; -0.0181 (inactive) in experiment [7]. The z-score was -0.104 (inactive) in experiment [8] and -1.2 in [9]. Further, the composite z-score in experiment [4] is 0.98 (inactive); in [10], 0.62.
On to `COc1cc(CO)cc(I)c1O[C@H]1C=C(C(=O)NCCO)C[C@@H](NC[C@@H]2CCCO2)[C@@H]1O`, for which the z-score in experiment [1] was 0.773; in experiment [2] it was -0.813 (inactive); in experiment [3], -0.292 (inactive); in experiment [5], 0.0694 (inactive); in experiment [6], 0.683 (inactive); in experiment [7], 1.16 (inactive). Moreover, the z-score in [8] was 0.915 (inactive); in experiment [9] it was 0.577. Besides, the composite z-score in [4] is 0.459 (inactive); in [10], -0.13.
